ClpP mod – qHTS Assay for Activators of ClpP; ATP-dependent Clp protease proteolytic subunit (Bacillus subtilis (strain 168)), P80244; purified B. subtilis ClpP, FRET peptide cleavage, 20 min; Potency, µM (highest dose often 57.5 µM), for the others: at the top dose activity change, negative = active; 340,000 tested, 1.9% active; active = well fitted falling curve with a large enough effect; inconclusive = small, poorly fitted or top-dose-only effect; inactive = no such curve, though single readings can be large or run the other way; note: the source files actives as falling curves though it sought activators and does not explain the sign; nearly all actives have a fitted effect of over 65% in size
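Purified B. subtilis ClpP, 10 microg/mL final in Tris/HCl pH8 with KCl, BSA, glycerol and Tween-20, cleaved an Abz/nitrotyrosine-quenched decapeptide. Fluorescence (ex 320, em 430) was read at 0 and 20 min at room temperature. Delta was normalized to 5.8 microM ADEP and DMSO/no-enzyme controls.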
TDP1 cell CPT – DT40-hTDP1 cell growth loss with CPT; chicken DT40 Tdp1-/-;hTDP1 cells + 20 nM CPT, ATP luminescence, 48 h; Potency, µM (series often up to 46.2 µM), inactives show top-dose activity change, negative = growth inhibition, most hits filed as inhibitors; 420,000 tested, 12% active; AID 686979; note: % is set by controls: 0 for no effect and ±100 for the full control effect; nearly all actives have a fitted effect of over 55% in size
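Chicken DT40 Tdp1-/- cells complemented with human TDP1, 400 cells/well, exposed to compounds plus 20 nM camptothecin for at least 48 h at 37 C; viability read as ATP content by CellTiter-Glo luminescence.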
TDP1 inh – blocks human tyrosyl-DNA phosphodiesterase 1 | recombinant TDP1, AlphaScreen DNA substrate cleavage | 350,000 tested, 0.28% active | AID 485290 | Potency, µM (top dose mostly 130 µM), for inactives: at the top dose activity change, negative = inhibition, usual class: inhibitors | Q9NUW8; note: % is set by controls: 0 for no effect and ±100 for the full control effect; nearly all actives have a fitted effect of over 40% in size
Target sequence (Q9NUW8 whole entry, looked up): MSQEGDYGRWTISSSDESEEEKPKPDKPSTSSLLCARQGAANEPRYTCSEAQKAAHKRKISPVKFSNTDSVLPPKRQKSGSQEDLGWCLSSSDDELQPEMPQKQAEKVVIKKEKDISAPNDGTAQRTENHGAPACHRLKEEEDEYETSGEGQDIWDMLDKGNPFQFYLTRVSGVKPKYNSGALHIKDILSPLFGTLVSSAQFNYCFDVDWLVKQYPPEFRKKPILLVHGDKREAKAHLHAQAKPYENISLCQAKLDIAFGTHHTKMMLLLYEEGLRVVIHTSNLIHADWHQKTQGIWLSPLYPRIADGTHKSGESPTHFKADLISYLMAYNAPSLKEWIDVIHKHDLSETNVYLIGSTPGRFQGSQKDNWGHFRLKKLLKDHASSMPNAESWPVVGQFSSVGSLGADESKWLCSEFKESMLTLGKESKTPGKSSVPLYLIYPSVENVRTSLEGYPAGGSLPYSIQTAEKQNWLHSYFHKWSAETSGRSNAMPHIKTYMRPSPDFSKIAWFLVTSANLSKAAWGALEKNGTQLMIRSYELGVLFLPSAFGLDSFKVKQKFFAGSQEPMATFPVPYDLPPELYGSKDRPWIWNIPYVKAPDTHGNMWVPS
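AlphaScreen read-out: signal falls as enzyme removes the 3' tyrosine-FITC from a 5'-biotinylated DNA oligo (15 nM, 5 min, RT). Enzyme was E. coli-made recombinant Tdp1 at 1 nM, exposed to compound for 15 min beforehand; beads 10 ug/ml, 10 min.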
TDP1 cell noCPT – qHTS for Inhibitors of human tyrosyl-DNA phosphodiesterase 1 (TDP1): qHTS in cells in absence of CPT; DT40 Tdp1-/- hTDP1 cells, no CPT, ATP luminescence, 48 h; Potency, µM (top dose mostly 46.2 µM), without a hit: at the top dose activity change, negative = growth inhibition, hits mostly inhibitors; 420,000 tested, 15% active; note: % is set by controls: 0 for no effect and ±100 for the full control effect; nearly all actives have a fitted effect of over 55% in size
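No-CPT arm: Tdp1-/-;hTDP1 DT40 cells (400/well) plus compounds, incubated ≥48 hr at 37 °C. Readout CellTiter-Glo luminescence.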
The depositor's hits bear a star; ? = inconclusive; . = no result given; [ ] = dose if it differs, or a comment. The list is not random: actives were taken first. Their share in the collection is about 17%. Unless noted, calls come from the whole dose curve; as a rule, active = well fitted curve in the direction sought with a large enough effect; inconclusive = small, poorly fitted or top-dose-only effect, or another doubt; inactive = no such curve, though single readings can be large; an effect the other way counts as inactive or inconclusive. Potency is the fitted concentration of half-maximal effect.

SMILES	ClpP mod	TDP1 cell CPT	TDP1 inh	TDP1 cell noCPT
CC1(C(=O)NCc2ccccc2Br)CCN1Cc1ccc2ccccc2c1 (stereo unspecified)	-1%	21µM*	.	?
O=C(c1noc2c1CCCCC2)N1CCN(c2cccc(Cl)c2)CC1	-1%	?	-4%	?
O=C1C(=Cc2ccccc2O)SC(=S)N1CCCN1CCOCC1	-1%	?	.	9.2µM*
O=C(CNS(=O)(=O)c1ccccc1)NCC(=O)OCc1ccc(Cl)cc1	-1%	-6%	.	0%
CC1(Cc2ccc(Cl)cc2)C(=O)Nc2c(Cl)ccc(Cl)c21 (stereo unspecified)	0%	26µM*	.	?
CCOC(=O)c1c(-c2ccccc2)csc1NC(=O)C(C)NCCCN1CCOCC1 (stereo unspecified)	-5%	?	-6%	?
COc1ccccc1NC(=O)c1sc2nc(-c3ccco3)ccc2c1N	3%	-16%	0%	?
CCOc1ccc(CCNC(=O)c2cn(C)c3ccc(S(=O)(=O)N4CCOCC4)cc3c2=O)cc1OCC	-6%	?	7%	?
O=C(NCCN1CCC(n2c(=O)[nH]c3ccccc32)CC1)c1ccc(F)cc1Cl	1%	?	.	?
Cc1c2cnn(-c3ccccc3)c(=O)c2c(C)n1CC(=O)NCc1ccccc1	-4%	?	3%	-29%
CC(Nc1oc(-c2ccccc2)nc1-c1cccc2ccccc12)c1ccccc1 (stereo unspecified)	.	.	4%	.
CC1CCC(NC(=O)c2ccc(CS(=O)(=O)c3cccc(C(F)(F)F)c3)o2)CC1 (stereo unspecified)	1%	?	5%	?
COC(=O)c1ccc(C(=O)NC(=S)Nc2nc3c(s2)CCCC3)cc1	1%	?	3%	16µM*
CNC[C@H]1Oc2c(NC(=O)C3CC3)cccc2C(=O)N([C@H](C)CO)C[C@@H]1C	0%	1%	1%	-5%
CC1(c2nnc(-c3cccc(Cl)c3)o2)CC(c2ccc(Cl)cc2)=NO1 (stereo unspecified)	1%	-27%	.	-29%
Cc1cnc(CNc2ncncc2-c2cccc(NS(C)(=O)=O)c2)cn1	.	-6%	.	15%
CC1=NNC(=O)C1CCC(=O)N/N=C/c1ccco1 (stereo unspecified)	.	-18%	8%	-5%
COc1ccc(Nc2nc(-c3ccncc3)nc3ccccc23)cc1	.	21µM*	.	10µM*
COc1cc2cc(C(=O)Nc3ccc4c(c3)OCCO4)[nH]c2cc1OC	1%	18%	7%	?
O=C1C(=O)N(Cc2ccccc2)C(=O)N1CCOc1ccccc1	.	?	3%	?
Cc1ccc(/C=N/N2C(=S)SC(C)(C)C2N(O)C(=O)Nc2ccc([N+](=O)[O-])cc2)cc1 (stereo unspecified)	3%	?	7%	18µM*
COc1cc2c(NC3CCN(C)CC3)nc(N3CCCN(C)CC3)nc2cc1OCCN(C)C	4%	11µM*	.	11µM*
COC(=O)c1cc(S(=O)(=O)NCc2cccc(OC)c2)cn1C	-2%	-29%	.	-2%
Cc1ccc(/C=N/NC(=O)c2csc(C)c2)o1	-2%	6%	1%	-10%
Cc1cc(C)cc(N(C(=O)c2snc(C(N)=O)c2N)C(C(=O)NCC2CCCO2)c2ccc(C)o2)c1 (stereo unspecified)	.	?	10%	21µM*
SMILES	ClpP mod	TDP1 cell CPT	TDP1 inh	TDP1 cell noCPT
C[C@H]1CN=C(N(C)C)N1CCCCc1ccccc1	-3%	?	-3%	15µM*
CCN(CC(=O)Nc1c(F)cccc1F)C(=O)CCSc1ccc(F)cc1	.	-25%	-1%	-26%
O=C(NCCOc1ccccc1)c1ccccc1[N+](=O)[O-]	-2%	-4%	-7%	-3%
CC(C)(C)C(=O)[C@@H]1[C@@H]2C(=O)N(C3CCCCC3)C(=O)[C@@H]2[C@H]2c3ccccc3C=CN12	?	23µM*	9%	?
CN(C)c1ccc(/C=N/NC(=O)CN(c2cccc(Cl)c2)S(C)(=O)=O)cc1Br	-5%	26µM*	5%	16µM*
Cc1ccc(C2OC(=O)c3ccccc32)cc1 (stereo unspecified)	0%	-11%	4%	-25%
Cc1cc(C)n(-c2ccc(C(=O)OCn3nnc4ccccc4c3=O)cc2)n1	3%	?	6%	?
COc1ccccc1CNC(=O)CCC1N=C2c3ccccc3N=C(SCC(N)=O)N2C1=O (stereo unspecified)	-17%	29µM*	4%	3.7µM*
O=S(=O)(N/N=C\c1ccc(-c2ccccc2Cl)o1)c1ccccc1	2%	11µM*	?	11µM*
CCc1cc2c(Sc3nc4ccccc4s3)ncnc2s1	?	5.2µM*	0%	9.2µM*
Cc1ccc(S(=O)(=O)N(C)C)cc1NC(=O)C(C)OC(=O)c1ccc2c(=O)n3c(nc2c1)CCC3 (stereo unspecified)	-12%	-2%	.	-18%
COCCOC(=O)c1c(C)nc(SCC(=O)Nc2cccc3ccccc23)c(C#N)c1-c1ccco1	?	?	6%	29µM*
COc1ccc(CC(=O)N(Cc2ccccc2)c2ccc(C)cc2)cc1S(=O)(=O)N1CCOCC1	25µM*	18µM*	1%	16µM*
Cc1ccc(C(C)C)c(OCCn2ccnc2C)c1	-1%	16µM*	.	23µM*
CCn1nc(C)c(CN2CCCC(CO)(Cc3cccc(Cl)c3)C2)c1C (stereo unspecified)	2%	?	-3%	16µM*
CCOC(=O)C1=CCC(c2ccc(C#N)cc2)N(S(=O)(=O)c2ccc(C)cc2)C1 (stereo unspecified)	0%	18µM*	.	16µM*
O=C1NC[C@@H](CCCCN2C[C@H](Cc3ccccc3)N(CCc3ccc(O)cc3)C(=O)C2=O)N(Cc2ccccc2)C1=O	5%	-7%	.	4%
CC(=O)Oc1ccccc1C(=O)N(C1CCCCC1)C1CCCCC1	3%	23µM*	.	13µM*
C#CCOCCOCCOCCNc1nc(N2CCN(C(=O)CCCCCCCCCCNC(=O)[C@@H]([C@H](C)O)n3cc(C)nn3)CC2)nc(N2CCN(C(=O)CCCCCCCCCCNC(=O)[C@@H]([C@H](C)O)n3cc(C)nn3)CC2)n1	-1%	?	-5%	23µM*
COc1cc(/C=N\NC(=O)CN2CCOCC2)ccc1OCC(=O)Nc1ccc(C)c(C)c1	-7%	?	8%	?
CCOC(=O)N1CCC(N(CCCOC)C(=O)Nc2cccc(OC)c2)CC1	-2%	?	4%	?
N#Cc1nc(NCC(F)F)c2ncn(-c3cccc(Cl)c3)c2n1	.	.	-2%	.
C=CCC[C@H](Cc1ccc(F)cc1)C(=O)OC[C@@H](Cc1c[nH]c2ccccc12)NC(=O)[C@@H](CC=C)CC(=O)NCCO	-4%	?	6%	?
COC(CNC(=O)C1CCN(S(=O)(=O)c2cccc3nsnc23)CC1)OC	0%	-1%	0%	-1%

From PubChem BioAssay
